Data from PubChem BioAssay AID602449 (Sanford-Burnham Center for Chemical Genomics, 2012).
Screen size: about 360,000 compounds; about 5,000 (1.4%) were called active. The sample holds actives, similar compounds and a random draw of the others, so the mix is not that of the screen. A number with no mark means an inactive call.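 How the source made its calls: active means inhibition of 50% or more, scaled per plate between neutral and stimulator controls; inactive means the rest.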

Assay: blockers of Ca2+-induced mitochondrial swelling – biochemical, isolated mouse mitochondria, absorbance, primary screen (AID 602449);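 further: 0% = DMSO wells given calcium and 100% = 1 mM EGTA wells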
Conditions: 30 min, at 10 µM, stronger effect = higher value

SMILES | inhibition
CC(=CCOc1ccc2ccc(=O)oc2c1)C1=CC(=O)C(C)(C)O1 | 1.5%
O=C1/C(=C\c2ccc3c(c2)OCO3)N2CCC1CC2 | -0.8%
CC(Cc1ccccc1)NCCC(c1ccccc1)c1ccccc1 (stereo not given) | 104% (active)
O=C(NCC1=C(c2ccc3ccccc3c2)C[C@@H]2CC[C@H]1N2Cc1ccco1)c1cccs1 | -1.7%
CCOc1cccc(=NC2CCCCC2)c2c(C)[nH]c(C)c12 | 62.7% (active)
CCN(CC)CCOC(=O)c1cc2cc(COC)ccc2o1 | -3.6%
O=C1C2CCN(CC2)C1(CO)CO | -0.5%
c1ccc(C2NCc3ccccc3-n3cccc32)cc1 (stereo not given) | 0.4%
C[C@H]1CN([C@@H](C)CO)C(=O)CCCn2nncc2CO[C@H]1CN(C)C(=O)Oc1ccccc1 | 0.9%
Cc1ccc(C2CN(C)CC2C(=O)c2ccc(F)cc2)cc1 (stereo not given) | -0.4%
COc1ccc(-c2nc(CS(=O)CC(=O)N3CCC4(CC3)OCCO4)c(C)o2)cc1 (stereo not given) | 1%
CCCCCCN=C(CC)c1c(O)n(CCCC)c(=O)[nH]c1=O | 79.8% (active)
COc1ccc(C2NCc3ccc4c(c3-n3cccc32)OCO4)cc1OC (stereo not given) | 68% (active)
CCOc1ccc(C2SCC(=O)Nc3c2c(C)nn3C2CCOC(C)(C)C2)cc1 (stereo not given) | 0.4%
O=Cc1cn(Cc2ccc(F)cc2Cl)c2ccccc12 | 60.7% (active)
CCCCCCCCCCCCn1ccc(=N)cc1 | 68.6% (active)
COc1ccc2c(c1)[C@]13CCCCC1C(C2)N(C)CC3 (stereo not given in full) | -3%
CCC(=NCCCO)c1c(O)n(-c2ccc(OC)cc2)c(=O)[nH]c1=O | 2.3%

SMILES | inhibition
CCCCC(=O)N/N=C/c1c(O)n(CCC2=CCCCC2)c(=O)[nH]c1=O | -4.5%
O=C(Nc1cccc2ccccc12)N1CCC2(CC1)OCCO2 | 0.6%
Cn1c(O)c(C=NCCCC(=O)O)c(=O)n(C)c1=O | 1.1%
O=C(CCCn1c(=O)[nH]c2cc(Cl)ccc2c1=O)N1CCC2(CC1)OCCO2 | 1.1%
O=c1c2ccccc2nc(-c2ccc(Cl)cc2Cl)n1-c1ccncc1 | 0.3%
CSc1ccc(C(=O)C2CCCN(Cc3ccn[nH]3)C2)cc1 (stereo not given) | 1.7%
O=C(CN1CCCCC1)Nc1ccc(Br)cc1C(=O)c1ccccc1Cl | 1.1%
CC(=O)NCC1=C(c2ccc3ccccc3c2)C[C@@H]2CC[C@H]1N2Cc1ccco1 | -0.6%
C=CCn1c(O)c(/C=N/N2CCOCC2)c(=O)[nH]c1=S | -1.7%
Cc1ccsc1C(=O)C1CCCN(Cc2ccc(O)cc2)C1 (stereo not given) | 0.1%
CCCCn1c(O)c(C(CC)=NCc2ccco2)c(=O)[nH]c1=O | -0.1%
CCN(CC)C(=O)c1ccc(NC(=O)c2sccc2-c2ccccc2)cc1 | 0.3%
COc1c(O)ccc2c1-c1c3c(cc4c1C(C2)N(C)CC4)OCO3 (stereo not given) | -0.5%
Cc1ccnc(-n2c(C)cc(/C=C3\C(=O)NC(=S)N(C)C3=O)c2C)c1 | 6.4%
Cn1c(O)c(C=Nc2ccc3c(c2)CCC3)c(=O)n(C)c1=O | -1.3%
Cc1cccc(-n2c(O)c(C=NC34CN5CN(CN(C5)C3)C4)c(=O)[nH]c2=O)c1 | 2.5%
CCCCC(=O)N/N=C/c1c(O)n(CC)c(=S)n(CC)c1=O | 58% (active)
